The record followed here is PubChem BioAssay.

Assay [1] has as its system PRMT1 (protein arginine N-methyltransferase 1). Put plainly: PRMT1 binders on small-molecule microarrays, primary screen, biochemical, small-molecule microarray, 635 nm fluorescence (AID 1088).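 Also: binding of Prmt1 protein to compounds spotted on small-molecule microarray slides.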 Particulars: small-molecule microarray binding, higher = more signal.
Assay [2] in a line: yeast growth modulation, basal conditions, primary screen, YJM789 clinical isolate, OD600, 24 h (AID 1089).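 Also: growth of clinical yeast isolate S. cerevisiae YJM 789 seeded 1000 cells per well; test concentration not given here.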 Particulars: S. cerevisiae YJM789 growth, higher = more signal, called active from +8 up or from −8 down.
A short description of assay [3]: fission yeast growth modulation, primary screen, strain 972, OD600, 24 h, no modulator (AID 1090).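 Also: basal condition with compound alone and no growth modifier present; test concentration not given here.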 To be noted: S. pombe 972 growth, higher = more signal, called active from +8 up or from −8 down.
A short description of assay [4]: S. cerevisiae growth modulation with rapamycin, primary screen, strain BY4716, OD600, 96 h (AID 1091). Also: test concentration not given here. To be noted: higher = more signal, called active from +8 up or from −8 down.
Assay [5] concerns the target Torsin-1A-interacting protein 2 (Homo sapiens) (UniProt Q8NFQ8). Put plainly: LULL1 binders on small-molecule microarray, primary screen, cell lysate, human LULL1 lysate, 635/667 nm fluorescence (AID 1092).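 Also: probe is lysate of COS7 cells overexpressing human LULL1; score merges per-feature 667 nm fluorescence with signal-to-noise.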 Particulars: hLULL1 lysate binding, 635 nm fluorescence, higher = more signal.
Assay [6] in a line: E. coli growth modulation, two-sided OD650, primary screen, E. coli filamentation project, strain DRC41, 24 h (AID 1093).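 Also: MC1000 strain lacking acrAB efflux and sulA so SOS filamentation is blocked; test concentration not given here.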 Particulars: OD650, 24 h, higher = more signal, called active from +8 up or from −8 down.
Assay [7] can be described thus: small-molecule microarray binders of probe aLefty2, primary screen, biochemical, biotinylated probe, 635/667 nm fluorescence (AID 1094).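 Also: score merges spot fluorescence near 667 nm with spot signal-to-noise ratio.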 To be noted: higher = more signal.
The subject of assay [8] is Noggin (protein binding on small-molecule microarray). Kind of assay: Noggin binders on small-molecule microarray, primary screen, biochemical, 635/667 nm fluorescence (AID 1095).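 Also: score merges 667 nm feature fluorescence with signal to noise over triplicate slides.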 To be noted: 635 nm fluorescence, higher = more signal.
Assay [9] concerns the target Neurogenic locus notch homolog protein 3 (Homo sapiens) (UniProt Q9UM47). Kind of assay: NOTCH3 binders on small-molecule microarray, primary screen, biochemical, 635/667 nm fluorescence (AID 1096). To be noted: NOTCH3 binding, 635 nm fluorescence, higher = more signal.
Assay [10] can be described thus: small-molecule microarray binders of probe aEGFR, primary screen, biochemical, biotinylated probe, 635/667 nm fluorescence (AID 1097).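 Also: probe is a biotinylated anti-EGFR antibody binding compounds printed on slides; score combines fluorescence near 667 nm and signal to noise of each spot.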 Particulars: higher = more signal.
Assay [11] deals with Plasmodium falciparum Sir2 (PF13_0152, Sir2A). Put plainly: pfSir2 binders on small-molecule microarrays, primary screen, biochemical, small-molecule microarray, 635 nm fluorescence (AID 1098).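 Also: score merges spot fluorescence intensity with its signal-to-noise ratio.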 To be noted: small-molecule microarray binding, fluorescence 635 nm; higher = more signal.
Assay [12] in a line: small-molecule microarray binders of probe aDKK1, primary screen, biochemical, biotinylated probe, 635/667 nm fluorescence (AID 1099).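 Also: score merges 667nm spot fluorescence with signal to noise across triplicate slides; reference of the scale not given here.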 To be noted: higher = more signal.
Assay [13] is described as follows: small-molecule microarray binders of probe aCHRDL2, primary screen, biochemical, biotinylated probe, 635/667 nm fluorescence (AID 1100). To be noted: higher = more signal.
Assay [14] in a line: splicing luciferase reporter signal modulators, primary screen, spliceosome inhibition project, cell-based, HEK293, splice +/- reporter (AID 1101).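 Also: HEK293 cells carrying a splicing-competent luciferase reporter gene; test concentration not given here.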 Particulars: luminescence, 24 h, higher = more signal, called active from +8 up or from −8 down.
Assay [15] has as its target Fibroblast growth factor 10 (Homo sapiens) (UniProt O15520). Kind of assay: FGF10 binders on small-molecule microarrays, primary screen, biochemical, small-molecule microarray, 635 nm fluorescence (AID 1102). To be noted: FGF10 binding, fluorescence 635 nm, higher = more signal.
For assay [16], the system named is glycogen synthase kinase-3 (GSK3A per assay name; protocol says GSK3B). Kind of assay: GSK3 binders on small-molecule microarrays, primary screen, biochemical, small-molecule microarray, 635 nm fluorescence, GSK3A (AID 1103). Also: the record names both GSK3A and GSK3B. To be noted: small-molecule microarray binding, fluorescence 635 nm; higher = more signal.
For assay [17], the target named is Epidermal growth factor receptor (Homo sapiens) (UniProt P00533). Kind of assay: EGFR binders on small-molecule microarrays, primary screen, biochemical, small-molecule microarray, 635 nm fluorescence (AID 1104).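 Also: score merges 667 nm emission intensity with spot signal to noise over triplicate slides.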 To be noted: EGFR binding, higher = more signal.
Epidermal growth factor receptor (Homo sapiens), sequence (P00533 whole entry, looked up): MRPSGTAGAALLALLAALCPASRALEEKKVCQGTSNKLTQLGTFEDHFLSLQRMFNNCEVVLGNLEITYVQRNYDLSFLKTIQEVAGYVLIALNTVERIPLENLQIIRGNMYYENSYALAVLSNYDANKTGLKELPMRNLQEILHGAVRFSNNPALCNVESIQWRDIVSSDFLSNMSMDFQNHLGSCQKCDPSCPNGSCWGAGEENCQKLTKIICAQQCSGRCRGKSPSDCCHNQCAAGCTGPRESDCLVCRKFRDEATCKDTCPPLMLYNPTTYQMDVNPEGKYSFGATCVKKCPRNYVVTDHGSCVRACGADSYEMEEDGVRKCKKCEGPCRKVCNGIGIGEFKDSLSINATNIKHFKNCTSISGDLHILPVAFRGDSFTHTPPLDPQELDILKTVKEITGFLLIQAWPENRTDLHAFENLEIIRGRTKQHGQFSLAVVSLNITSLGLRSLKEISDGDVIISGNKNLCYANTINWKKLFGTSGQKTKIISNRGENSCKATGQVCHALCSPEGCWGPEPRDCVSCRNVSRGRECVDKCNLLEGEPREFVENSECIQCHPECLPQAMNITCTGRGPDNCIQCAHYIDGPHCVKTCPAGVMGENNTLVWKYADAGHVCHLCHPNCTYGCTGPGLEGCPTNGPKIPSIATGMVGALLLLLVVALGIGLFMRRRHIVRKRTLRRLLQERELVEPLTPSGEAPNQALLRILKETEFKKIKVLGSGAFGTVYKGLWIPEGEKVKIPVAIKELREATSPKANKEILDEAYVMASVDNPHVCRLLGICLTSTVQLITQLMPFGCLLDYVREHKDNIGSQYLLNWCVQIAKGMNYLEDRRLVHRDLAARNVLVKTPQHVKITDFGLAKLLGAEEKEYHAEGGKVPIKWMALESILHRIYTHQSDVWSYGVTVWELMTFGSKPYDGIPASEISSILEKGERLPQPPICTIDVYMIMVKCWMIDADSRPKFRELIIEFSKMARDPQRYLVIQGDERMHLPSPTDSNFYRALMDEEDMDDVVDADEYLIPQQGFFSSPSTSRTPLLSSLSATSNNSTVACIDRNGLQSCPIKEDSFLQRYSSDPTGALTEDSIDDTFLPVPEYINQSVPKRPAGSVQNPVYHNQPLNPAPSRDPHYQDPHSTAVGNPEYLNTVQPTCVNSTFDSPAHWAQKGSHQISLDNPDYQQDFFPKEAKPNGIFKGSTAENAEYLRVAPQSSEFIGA
The target of assay [18] is Follistatin-related protein 3 (Homo sapiens) (UniProt O95633). Put plainly: FSTL3 binders on small-molecule microarrays, primary screen, biochemical, small-molecule microarray, 635 nm fluorescence (AID 1105).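 Also: score merges emission near 667 nm and signal to noise per printed spot across three slides.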 Particulars: FSTL3 binding, higher = more signal.
Follistatin-related protein 3 (Homo sapiens), sequence (O95633 whole entry, looked up): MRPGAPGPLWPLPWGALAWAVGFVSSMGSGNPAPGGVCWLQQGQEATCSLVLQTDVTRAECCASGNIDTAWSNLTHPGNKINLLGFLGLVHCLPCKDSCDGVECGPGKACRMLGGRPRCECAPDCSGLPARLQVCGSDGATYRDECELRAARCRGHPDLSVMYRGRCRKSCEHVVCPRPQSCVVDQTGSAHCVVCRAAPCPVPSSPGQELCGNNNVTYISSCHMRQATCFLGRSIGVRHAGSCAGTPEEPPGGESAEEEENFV
Assay [19] addresses Dickkopf-related protein 1 (Homo sapiens) (UniProt O94907). Put plainly: DKK1 binders on small-molecule microarrays, primary screen, biochemical, small-molecule microarray, 635 nm fluorescence scan (AID 1106).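 Also: score merges emission near 667 nm with signal to noise over three replicate slides.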 To be noted: DKK1 binding, higher = more signal.
Assay [20] deals with Inhibin beta A chain (activin A). Kind of assay: INHBA (activin A) binders on microarrays, primary screen, biochemical, small-molecule microarray, 635 nm fluorescence scan (AID 1107).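 Also: mouse activin A protein probed at 4.33 µg/mL on printed slides; score merges bound-protein fluorescence near 667 nm with spot signal-to-noise.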 Particulars: small-molecule microarray binding, higher = more signal.

Molecules are shown by their SMILES. Calls of active or inactive are those of the source.

Fibroblast growth factor 10 (Homo sapiens), sequence (O15520 whole entry, looked up): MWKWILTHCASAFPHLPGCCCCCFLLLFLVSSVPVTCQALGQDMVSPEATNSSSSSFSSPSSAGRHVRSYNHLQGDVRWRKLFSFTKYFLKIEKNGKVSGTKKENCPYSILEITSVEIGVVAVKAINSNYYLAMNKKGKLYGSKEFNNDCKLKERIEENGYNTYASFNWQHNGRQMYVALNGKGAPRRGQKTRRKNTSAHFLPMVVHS
Torsin-1A-interacting protein 2 (Homo sapiens), sequence (Q8NFQ8 whole entry, looked up): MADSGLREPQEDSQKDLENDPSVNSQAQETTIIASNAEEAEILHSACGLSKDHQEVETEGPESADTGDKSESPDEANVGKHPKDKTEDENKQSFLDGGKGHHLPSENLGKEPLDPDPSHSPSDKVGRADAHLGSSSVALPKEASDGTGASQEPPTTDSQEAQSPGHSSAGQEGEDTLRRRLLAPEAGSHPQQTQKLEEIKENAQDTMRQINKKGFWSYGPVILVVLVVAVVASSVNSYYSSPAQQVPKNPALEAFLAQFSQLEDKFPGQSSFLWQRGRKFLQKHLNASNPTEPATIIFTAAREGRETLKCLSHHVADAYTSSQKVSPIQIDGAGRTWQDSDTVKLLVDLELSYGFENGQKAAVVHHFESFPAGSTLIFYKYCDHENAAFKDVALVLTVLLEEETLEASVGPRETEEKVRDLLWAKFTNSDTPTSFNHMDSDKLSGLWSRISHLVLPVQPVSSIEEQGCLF
Neurogenic locus notch homolog protein 3 (Homo sapiens), sequence (Q9UM47 whole entry, looked up): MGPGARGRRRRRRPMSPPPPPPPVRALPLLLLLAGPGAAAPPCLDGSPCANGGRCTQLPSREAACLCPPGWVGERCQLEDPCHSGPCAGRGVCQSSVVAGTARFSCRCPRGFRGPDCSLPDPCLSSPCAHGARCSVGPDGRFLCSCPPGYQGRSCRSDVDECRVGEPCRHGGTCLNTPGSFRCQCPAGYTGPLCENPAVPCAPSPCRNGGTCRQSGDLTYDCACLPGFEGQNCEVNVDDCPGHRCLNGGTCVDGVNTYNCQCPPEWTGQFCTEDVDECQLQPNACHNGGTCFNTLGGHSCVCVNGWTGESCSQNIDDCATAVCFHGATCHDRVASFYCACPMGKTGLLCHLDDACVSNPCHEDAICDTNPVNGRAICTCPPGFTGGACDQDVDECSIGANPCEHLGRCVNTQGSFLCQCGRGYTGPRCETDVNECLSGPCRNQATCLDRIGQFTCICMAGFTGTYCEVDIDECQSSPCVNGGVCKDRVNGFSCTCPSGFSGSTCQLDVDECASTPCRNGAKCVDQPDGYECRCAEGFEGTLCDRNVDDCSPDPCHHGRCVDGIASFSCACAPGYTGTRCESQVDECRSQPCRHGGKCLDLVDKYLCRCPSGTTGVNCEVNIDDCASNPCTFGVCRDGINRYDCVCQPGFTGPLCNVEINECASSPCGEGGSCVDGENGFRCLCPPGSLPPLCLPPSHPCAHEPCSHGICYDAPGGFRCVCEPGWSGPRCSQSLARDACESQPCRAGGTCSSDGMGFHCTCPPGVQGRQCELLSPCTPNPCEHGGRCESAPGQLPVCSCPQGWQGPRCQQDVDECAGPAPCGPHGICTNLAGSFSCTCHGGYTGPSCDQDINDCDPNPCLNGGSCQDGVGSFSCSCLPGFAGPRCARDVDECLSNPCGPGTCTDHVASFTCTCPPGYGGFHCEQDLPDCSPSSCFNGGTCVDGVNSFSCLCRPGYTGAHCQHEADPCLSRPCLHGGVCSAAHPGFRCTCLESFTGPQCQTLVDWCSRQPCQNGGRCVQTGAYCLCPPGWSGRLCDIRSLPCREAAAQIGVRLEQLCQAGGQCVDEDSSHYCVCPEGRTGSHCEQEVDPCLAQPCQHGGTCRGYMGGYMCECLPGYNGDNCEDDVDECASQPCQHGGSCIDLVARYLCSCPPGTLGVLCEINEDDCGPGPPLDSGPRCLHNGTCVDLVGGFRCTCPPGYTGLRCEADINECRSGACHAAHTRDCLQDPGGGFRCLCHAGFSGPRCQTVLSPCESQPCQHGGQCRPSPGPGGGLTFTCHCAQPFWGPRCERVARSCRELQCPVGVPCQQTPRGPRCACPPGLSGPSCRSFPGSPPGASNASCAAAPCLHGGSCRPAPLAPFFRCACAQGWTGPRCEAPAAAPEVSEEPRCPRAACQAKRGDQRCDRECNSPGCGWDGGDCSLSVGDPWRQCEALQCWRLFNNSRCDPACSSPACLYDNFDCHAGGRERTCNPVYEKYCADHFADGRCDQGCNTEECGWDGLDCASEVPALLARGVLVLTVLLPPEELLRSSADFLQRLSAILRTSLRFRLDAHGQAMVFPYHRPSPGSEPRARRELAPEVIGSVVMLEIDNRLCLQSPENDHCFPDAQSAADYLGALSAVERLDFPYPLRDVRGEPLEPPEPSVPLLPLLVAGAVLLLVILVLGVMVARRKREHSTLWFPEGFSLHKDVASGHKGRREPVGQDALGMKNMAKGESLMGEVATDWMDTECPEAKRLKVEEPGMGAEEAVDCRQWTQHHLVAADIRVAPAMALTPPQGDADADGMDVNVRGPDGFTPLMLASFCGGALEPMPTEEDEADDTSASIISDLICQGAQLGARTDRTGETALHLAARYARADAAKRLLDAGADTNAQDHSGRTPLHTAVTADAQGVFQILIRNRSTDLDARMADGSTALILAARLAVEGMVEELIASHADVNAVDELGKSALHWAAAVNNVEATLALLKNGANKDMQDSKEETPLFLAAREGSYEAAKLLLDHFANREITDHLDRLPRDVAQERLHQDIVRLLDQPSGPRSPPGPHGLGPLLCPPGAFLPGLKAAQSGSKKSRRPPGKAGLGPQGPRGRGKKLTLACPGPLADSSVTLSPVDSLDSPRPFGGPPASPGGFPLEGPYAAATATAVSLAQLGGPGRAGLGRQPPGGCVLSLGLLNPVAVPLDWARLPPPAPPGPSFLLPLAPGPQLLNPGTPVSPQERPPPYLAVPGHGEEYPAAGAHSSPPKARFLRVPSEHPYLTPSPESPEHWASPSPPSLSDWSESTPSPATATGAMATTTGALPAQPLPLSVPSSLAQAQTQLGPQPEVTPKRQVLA
Dickkopf-related protein 1 (Homo sapiens), sequence (O94907 whole entry, looked up): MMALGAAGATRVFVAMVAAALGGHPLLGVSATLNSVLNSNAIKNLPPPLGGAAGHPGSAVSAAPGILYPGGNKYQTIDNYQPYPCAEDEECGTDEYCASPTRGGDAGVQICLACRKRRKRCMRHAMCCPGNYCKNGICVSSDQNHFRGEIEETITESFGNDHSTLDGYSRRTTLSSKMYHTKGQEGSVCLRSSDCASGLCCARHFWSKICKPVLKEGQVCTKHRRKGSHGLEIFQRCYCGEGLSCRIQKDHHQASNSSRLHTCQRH

As for `CCCNC(=O)OC[C@H]1O[C@H](CCON=C[C@@H](OC)[C@H](C)C=CCC(=O)OC)C=C[C@@H]1Oc1ccc(OC)cc1`, the composite z-score is 1.17 in assay [1]; 0.524 in assay [5]; -0.0519 in [7]; 0.194 in assay [8]; -0.31 in assay [9]; -0.136 in assay [10]. In addition, the composite z-score was 0.638 in assay [11]; -0.305 in assay [12]; -0.528 in assay [13]; 0.463 in assay [15]; -0.0589 in assay [16]; 0.15 in assay [17]. The composite z-score in assay [18] came to 0.109; in assay [19], 0.482; in assay [20] it was 0.717. The z-score is -1.01 (inactive) in [2]; 0.141 (inactive) in assay [3]; -0.0988 (inactive) in assay [4]; 0.294 (inactive) in assay [6]; -0.213 (inactive) in [14].
Take `CC(C)[C@H](NC(=O)OC(C)(C)C)[C@@H](O)CC(=O)OC(C)(C)C`: the composite z-score is -1.84 in assay [1]; -1.63 in assay [5]; -0.22 in assay [7]; -0.531 in assay [8]; -0.904 in [9]; -0.29 in [10]. Moreover, the composite z-score is -1.02 in [11]; -0.298 in assay [12]; -0.215 in [13]; -0.658 in assay [15]; -1.38 in [16]; -0.664 in [17]. Also, the composite z-score in assay [18] was -0.746; in [19], -0.327; in [20] it was 0.0055. The z-score was -0.0351 (inactive) in assay [2]; -0.379 (inactive) in [3]; 0.596 (inactive) in assay [4]; -0.809 (inactive) in assay [6]; -0.566 (inactive) in assay [14].
`O=C1[C@H]2[C@H]3[C@H](O)[C@H](O)CC(=NOC[C@@H](O)COCc4ccco4)[C@H]3CC[C@H]2C(=O)N1c1cccc(Oc2ccccc2)c1`: the composite z-score in [1] was -0.267; in assay [5] it was -0.306; in assay [7] it was -0.172; in assay [8] it was 1.55; in assay [9], -0.413; in assay [10] it was -0.174. Further, the composite z-score in [11] was 0.846; in assay [12] it was -0.317; in assay [13], 0.166; in assay [15], -0.86; in assay [16], -0.686; in assay [17] it was -0.249. For the same compound, the composite z-score is -0.65 in assay [18], -0.547 in assay [19] and 0.624 in assay [20]. Also, the z-score in assay [2] is -0.19 (inactive); in assay [3] it was 0.549 (inactive); in assay [4], -0.502 (inactive); in [6], 0.354 (inactive); in assay [14], -0.716 (inactive).
Regarding `C=CCNC(=O)[C@H]1[C@@H]2C(=O)O[C@@H](c3ccccc3)[C@@H](c3ccccc3)N2[C@@H](c2ccc(O)cc2)[C@]12C(=O)N(C(=O)OCCOC)c1ccc(C#CC3=CCCCC3)cc12`, the composite z-score in [1] is 1.54; in assay [5], 3.14; in assay [7], 0.862; in assay [8] it was 1.78; in assay [9], 1; in [10], -0.21. For the same compound, the composite z-score in assay [11] amounted to 1.79; in assay [12], 0.298; in assay [13], 0.263; in assay [15], 0.966; in assay [16] it was 1.32; in assay [17], 0.205. Besides, the composite z-score in assay [18] stood at 0.969; in [19], 0.23; in assay [20], 1.34. Further, the z-score in [2] was 0.576 (inactive); in assay [3], 0.111 (inactive); in [4], 1.12 (inactive); in assay [6], 0.111 (inactive); in assay [14], -0.75 (inactive).
`C=C(COC)/C(=C/C[C@H](OC(=O)c1ccncc1)c1ccc(CO)o1)c1cc(C(=O)OC)ccc1OC`: the composite z-score in [1] is 1.55; in [5], 1.84; in [7], 0.0421; in [8], 0.834; in assay [9], 1.12; in assay [10] it was -0.112. In addition, the composite z-score in assay [11] was 1.69; in [12], -0.0393; in assay [13] it was -0.0885; in [15], 1.37; in assay [16], 0.637; in [17], 0.0603. Further, the composite z-score in assay [18] is 1.15; in [19], 0.82; in [20] it was 1.34. Moreover, the z-score in assay [2] is -0.787 (inactive); in assay [3], 0.132 (inactive); in assay [4] it was -0.443 (inactive); in assay [6], 0.55 (inactive); in assay [14] it was -0.647 (inactive).
